Data from PubChem BioAssay (NCATS).
Records with an inconclusive call do not appear. A number with no mark means an inactive call. Active and inactive are the calls of the source. Calls come from the whole dose curve; as a rule, active = well fitted inhibition curve with a large enough effect; inconclusive = small, poorly fitted or top-dose-only effect; inactive = flat fitted curve, though single readings scatter.

target: Calcium and integrin-binding protein 1 (Homo sapiens) (UniProt Q99828); assay: Primary qHTS for Identification of Calcium Integrin Binding Protein 1 (CIB1) Competitor (AID 1508620); conditions: CIB1-GST / FITC-alphaIIb peptide fluorescence polarization; series mostly up to 57.7 µM; activity change, negative = inhibition: at the top concentration;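 note: GST tagged CIB1 binding a fluorescein labelled alphaIIb integrin peptide tracer; top concentration of the series differs between compounds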
Sequence (Q99828 whole entry, looked up): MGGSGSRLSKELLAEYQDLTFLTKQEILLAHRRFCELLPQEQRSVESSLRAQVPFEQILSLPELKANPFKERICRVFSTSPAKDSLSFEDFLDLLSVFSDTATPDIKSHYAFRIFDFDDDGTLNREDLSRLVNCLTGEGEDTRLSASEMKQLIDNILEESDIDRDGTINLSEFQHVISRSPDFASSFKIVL
In short: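 Fluorescence polarization competition: CIB1-GST (1 uM final) preincubated with compound 15 min at room temperature, then FITC-labeled alphaIIb peptide (100 nM final) added for another 15 min. Polarization read at Ex 480/Em 540.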
% is set by controls: 0 for no effect and ±100 for the full control effect.

| SMILES | activity change, negative = inhibition | Potency |
| --- | --- | --- |
| CC(C)(C)NCc1cc(Nc2ccnc3cc(Cl)ccc23)c2c(c1O)CCCC2 | -3.89% [at 1.07 µM] | – |
| CC(=O)C1CCC2(C)C3=C(CCC12C)C1(C)CCC(=O)C(C)(C)C1CC3 (stereo not given) | -2.08% | – |
| COC(=O)C1=CO[C@@H](O[C@@H]2O[C@H](CO)[C@@H](O)[C@H](O)[C@H]2O)[C@@H]2[C@@H](C)[C@@H](O)C[C@H]12 | -4.6% | – |
| CC(=O)NCCCCn1c2c(c3ccccc31)C(=O)NCC2 | -1.07% [at 114 µM] | – |
| Cc1ccc(Sc2cncc3sc(C(N)=O)cc23)cc1 | 0.507% [at 114 µM] | – |
| CN1Cc2c(N)cccc2C(c2ccccc2)C1 (stereo not given) | -4.39% [at 114 µM] | – |
| CC1CCC2(C)C(CC(O)C(O)C23CO3)C1(C)CCC1=CC(O)OC1=O (stereo not given) | 1.06% | – |
| COC1CC(OC2CCC3(C)C(=CCC4C3CCC3(C)C(C(C)O)CCC43O)C2)OC(C)C1OC1OC(C)C(OC2OC(COC3OC(COC4OC(CO)C(O)C(O)C4O)C(O)C(O)C3O)C(O)C(O)C2O)C(OC)C1O (stereo not given) | -0.96% [at 30.2 µM] | – |
| Cc1coc2c1CC1OC1(C)CCC1OC1(C)C2 (stereo not given) | 2.45% [at 114 µM] | – |
| COC(=O)C1C(c2ccc(O)cc2)C(C(=O)OC)C1c1ccc(O)cc1 (stereo not given) | 1.64% | – |
| CC(=O)OCCC(C)CCC1C(C)(O)CCC2C(C)(C)CCCC21C (stereo not given) | 2.18% | – |
| O=C(O)Cc1nn(Cc2nc3cc(C(F)(F)F)ccc3s2)c(=O)c2nccnc12 | 1.21% [at 114 µM] | – |
| CC(=O)N(O)CCCCCN1C(=O)CCC1=O | -3.61% [at 114 µM] | – |
| CCC(C)(O)C(O)C(=O)OCc1ccc(O[C@@H]2O[C@H](CO)[C@@H](O)[C@H](O)[C@H]2O)cc1 (stereo not given in full) | 3.7% | – |
| CC(=O)c1cnc2ccc(-c3cc(Cl)c(O)c(Cl)c3)nc2c1NC1CCC(CN(C)C)CC1 (stereo not given) | – | inactive |
| COc1c2c(c(C)c3c1C(=O)OC3)O[C@@]1(C)C[C@@H](O)[C@]34O[C@](OC)(CC[C@]3(C)[C@H]1C2)OC4(C)C | -4.67% | – |
| CC(C)CC(=O)n1cc(C(N)=O)c(=O)cc1C(O)c1ccccc1 (stereo not given) | -13% | – |
| C[C@H]1CC[C@@]2(OC1)O[C@H]1CC3C4CC=C5C[C@H](O)C[C@@H](O[C@@H]6O[C@@H](C)[C@H](O)[C@@H](O)[C@H]6O[C@@H]6O[C@@H](C)[C@H](O)[C@@H](O)[C@H]6O)[C@]5(C)C4CC[C@]3(C)[C@H]1[C@@H]2C (stereo not given in full) | 0.158% [at 30.2 µM] | – |

| SMILES | activity change, negative = inhibition | Potency |
| --- | --- | --- |
| C/C(=C\CCC(C)(O)c1ccc(C)cc1)C(=O)O (stereo not given) | -0.729% [at 114 µM] | – |
| COc1ccc2cc(OCC3(C(=O)O)CN(C(=O)c4ccc(F)cc4)C3)ccc2c1 | -1.14% [at 114 µM] | – |
| C=C(C)C1CC2(CO)C(=CC1=O)CCC(O)C2C (stereo not given) | -3.41% [at 114 µM] | – |
| CN(C)c1cccc(-c2c3c(=O)n(-c4ccccc4Cl)[nH]c3cc(=O)n2C)c1 | – | inactive |
| CC(/C=C/[C@]1(O)[C@@]2(C)CO[C@@]1(C)C[C@@H](O)C2)=C\C(=O)O[C@@H]1O[C@H](CO)[C@@H](O)[C@H](O)[C@H]1O | 3.13% | – |
| CC(=O)O[C@@]1(C)C[C@@H](O)[C@]2(O)C=CO[C@@H](O[C@@H]3O[C@H](CO)[C@@H](O)[C@H](O)[C@H]3O)[C@@H]21 | 4.86% | – |
| O=C(c1ccccn1)c1cnn2c(-c3ccncc3)ccnc12 | -3.4% [at 114 µM] | – |
| C[C@@H]1C(=O)O[C@H]2CC34[C@H]5C[C@@H](C(C)(C)C)C36[C@@H](OC(=O)[C@@H]6O)O[C@@]4(C(=O)O5)[C@]21O (stereo not given in full) | 3.52% | – |
| CC1(C)NC2N(C1=O)c1ccccc1C2(O)CC(C(=O)O)n1cnc2ccccc2c1=O (stereo not given) | -6.46% | – |
| COC(=O)CC1(O)C(=O)Nc2ccccc21 (stereo not given) | -3.79% [at 114 µM] | – |
| N[C@@H](CC(=O)N1CCn2c(nnc2C(F)(F)F)C1)Cc1[nH]nc2c(F)c(F)ccc12 | -6.16% [at 114 µM] | – |
| CC1(C)CC2C(O)C3=C(CC(C)(O)C2C1)C(=O)OC3O (stereo not given) | -2.85% [at 114 µM] | – |
| Cn1c(=O)cc(N2CCCC(N)C2)n(Cc2ccccc2C#N)c1=O (stereo not given) | 7.42% [at 114 µM] | – |
| C=C1[C@@H]2[C@H]3OC(=O)C(=C)[C@@H]3CC[C@@](C)(O)[C@@H]2C[C@@H]1O[C@@H]1O[C@H](CO)[C@@H](O)[C@H](O)[C@H]1O | 0.395% | – |
| CC(C)(OC1OC(CO)C(O)C(O)C1O)C1CCC(O)(CO)C2CC(O)C(C)(O)C2C1 (stereo not given) | 0.444% | – |
| O=C(/C=C/c1ccccc1)OCC1=CC[C@@H]2C(C(=O)O)=CO[C@@H](O[C@@H]3O[C@H](CO)[C@@H](O)[C@H](O)[C@H]3O)[C@H]12 | 0.537% | – |
| CCNC(=O)[C@H]1O[C@H](n2cnc3c(NCC(c4ccccc4)c4ccccc4)nc(C(=O)NCCNC(=O)NC4CCN(c5ccccn5)CC4)nc32)[C@H](O)[C@@H]1O | -1.95% [at 114 µM] | – |
